{
  "source": "PubChem BioAssay (NCATS)",
  "note": "Results filed as inconclusive are left out. A number with no mark means an inactive call. The source made the active and inactive calls. The call rests on the fitted dose curve; in most records, active means well fitted curve in the direction sought with a large enough effect; inconclusive means small, poorly fitted or top-dose-only effect, or another doubt; inactive means no such curve, though single readings can be large; an effect the other way counts as inactive or inconclusive. Further: nearly all actives have a fitted effect of over 70% in size. On the % scale 0 is the no-effect control and ±100 the full control effect.",
  "data": [
    {"assay": "Primary qHTS for inhibitors of nuclear receptor binding SET domain protein 2 (NSD2) in an isogenic RCH-ACV NSD2 p.E1099K mutant (9B) (AID 1645876)", "conditions": "RCH-ACV NSD2 E1099K (9B) viability, CellTiter-Glo, 72 h; series mostly up to 44.9 µM; activity change, negative = viability loss: at the top concentration", "units": {"activity change, negative = viability loss": "%"}, "values": [
      {"smiles": "COc1ccc2c(c1OC)C(=O)O[C@H]2[C@@H]1c2cc3c(cc2CCN1C)OCO3", "activity change, negative = viability loss": -4.66},
      {"smiles": "O=C(Nc1ccc(Br)cc1)c1cc(Br)cc(Br)c1O", "outcome": "inactive"},
      {"smiles": "CCCN(CCC)C(=O)Cc1c(-c2ccc(Cl)cc2)nc2ccc(Cl)cn12", "activity change, negative = viability loss": -19.6}
    ]},
    {"assay": "Primary qHTS for inhibitors of nuclear receptor binding SET domain protein 2 (NSD2) in an RCH-ACV wild type WT cells (2C) (AID 1645877)", "conditions": "RCH-ACV NSD2 WT (2C) viability, CellTiter-Glo, 72 h; series mostly up to 44.9 µM; activity change, negative = cell killing: at the top concentration", "units": {"activity change, negative = cell killing": "%"}, "values": [
      {"smiles": "COc1ccc2c(c1OC)C(=O)O[C@H]2[C@@H]1c2cc3c(cc2CCN1C)OCO3", "activity change, negative = cell killing": 8.38},
      {"smiles": "O=C(Nc1ccc(Br)cc1)c1cc(Br)cc(Br)c1O", "activity change, negative = cell killing": -2.71},
      {"smiles": "CCCN(CCC)C(=O)Cc1c(-c2ccc(Cl)cc2)nc2ccc(Cl)cn12", "activity change, negative = cell killing": -22.9}
    ]}
  ]
}
